# From PubChem BioAssay
# Assay: S6 kinase pathway phospho-S6 level changes – cell-based, A549, cytoblot, luminescence, serum-stimulated, primary screen (AID 1158);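 also: serum-stimulated A549 lung adenocarcinoma cells; signal is phosphorylated S6 detected by cytoblot immunostaining with HRP secondary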
# Details: 5 h, higher = more signal
row,Structure (SMILES),z-score
1,CN(C)C(=O)[C@]1(Cc2ccccc2N=[N+]=[N-])N=C(c2ccc(OCCCO)cc2)O[C@@H]1c1ccccc1,1.38
2,CCCCCC1=C2CNC(CCC)(C(=O)OC)C=C2C(C)C1=O (stereo unspecified),-0.39
3,COCCOC(=O)N1C(=O)[C@@]2(c3cc(C#CCCO)ccc31)[C@H](C(=O)N1CCc3cc(OC)c(OC)cc3C1)[C@H]1C(=O)O[C@H](c3ccccc3)[C@H](c3ccccc3)N1[C@@H]2c1ccc(O)cc1,0.113
4,O=C(NCc1ccccc1)[C@@]1(Cc2ccccc2)N=C(c2ccc(OCCCO)cc2)O[C@H]1c1ccccc1,-0.0312
5,CC(C)c1ccc(NN2C(C(O)c3cc(C(F)(F)F)cc(C(F)(F)F)c3)C=CC3C(=O)N(c4ccccc4)C(=O)C32)cc1 (stereo unspecified),0.122
6,CN1C(=O)[C@]2(Cc3ccccc3)N=C(c3ccc(OCCCO)cc3)O[C@@H]2c2ccccc21,0.435
7,CC(C)(C)OC(=O)CC[C@]1(C(=O)NCC(O)CO)COC(c2ccc(OCCCO)cc2)=N1 (stereo partly specified),0.0272
8,CCOC(=O)C[C@H]1[C@H](OC(=O)c2cc3ccccc3oc2=O)[C@@H](NC(=O)Cc2ccc(OC)cc2)c2cc(OCCCO)ccc2N1C(=O)c1ccccc1,1.03
9,COc1ccc(CCNC(=O)[C@@]2(Sc3ccc(C)cc3)CC(=O)N(C3CCCCC3)[C@@H]2c2ccc(CO)cc2I)cc1,-0.012
10,COc1ccc(C(=O)O[C@H]2CC[C@]3(C)C4=C(CCC3C2(C)C)[C@]2(C)CC[C@H]([C@H](C)CCCC(C)C)[C@@]2(C)CC4)cc1 (stereo partly specified),1.86
11,CCOC(=O)C[C@H]1[C@H](OC(=O)Cc2ccc3c(c2)OCO3)[C@@H](NC(=O)c2ccc3ccccc3c2)c2cc(OCCCO)ccc2N1C(=O)c1ccccc1,0.0043
